PubChem BioAssay AID1274 (Emory University Molecular Libraries Screening Center, 2008)
About 1,100 (0.5%) of roughly 220,000 compounds were called active. The sample holds actives, similar compounds and a random draw of the others, so the mix is not that of the screen.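 Rule for the calls: active = inhibition above about 30% (limit read from the data); inactive = the rest.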

target: Neutrophil cytosol factor 1 (Homo sapiens) (UniProt P14598); experiment: blockers of p47phox binding to p22phox – biochemical, uHTS, NADPH oxidase regulatory subunit, primary screen (AID 1274); settings: p47phox/p22phox peptide binding, fluorescence polarization, 2 h; at 24.7 µM; active compounds read high;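 note: 0% = p47phox with labelled peptide and 100% = labelled peptide alone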
Sequence (P14598 whole entry, looked up): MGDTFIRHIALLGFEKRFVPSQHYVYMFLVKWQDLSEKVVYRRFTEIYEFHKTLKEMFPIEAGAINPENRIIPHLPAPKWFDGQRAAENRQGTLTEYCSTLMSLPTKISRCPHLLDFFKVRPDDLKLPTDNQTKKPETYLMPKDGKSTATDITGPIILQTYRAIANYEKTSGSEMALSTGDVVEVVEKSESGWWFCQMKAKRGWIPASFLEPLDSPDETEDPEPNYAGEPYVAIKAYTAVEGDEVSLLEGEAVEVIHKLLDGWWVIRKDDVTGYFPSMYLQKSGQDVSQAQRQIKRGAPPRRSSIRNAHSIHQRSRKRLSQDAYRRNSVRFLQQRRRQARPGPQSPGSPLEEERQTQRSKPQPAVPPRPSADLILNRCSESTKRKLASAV

Compound | inhibition
COc1ccc(C(=O)O/N=C(\N)Cc2ccc(Cl)cc2Cl)cc1OC | -5.94% (inactive)
Nc1c(NCCc2ccccc2)c2ccccc2oc1=O | -7.7% (inactive)
O=C(COc1ccc2oc3c(c2c1)CCCC3)Nc1ccccn1 | 178% (active)
COC(=O)c1sc(=S)n(-c2ccccc2)c1N | 0.99% (inactive)
COCCOC(=O)C1=C(C)Nc2nc(C)nn2C1c1ccccc1 (stereo not drawn) | -2.35% (inactive)
Cc1ccc(SCC(=O)NC(=O)NCc2ccco2)c(C)c1 | -8.32% (inactive)
COc1ccc(CNC(=O)CCC(=O)Nc2nnc(C(C)C)s2)cc1 | -6.23% (inactive)
Cn1c(C(=O)O)ccc1S(=O)(=O)N(Cc1ccccc1)Cc1ccccc1 | 0.4% (inactive)
CC(C)=CCCC1(C)C=Cc2c(ccc3c2[nH]c2cc(O)c(C)cc23)O1 (stereo not drawn) | -11.9% (inactive)
O=[N+]([O-])c1cccc(-c2nnc3c4ccccc4c4ccccc4n23)c1 | -1.55% (inactive)
CN1CCC(=NNC(=O)CN(c2cccc(Cl)c2)S(C)(=O)=O)CC1 | 6.83% (inactive)
CC1CC(NC(=O)/C(C#N)=C/c2ccc[nH]2)CC(C)(C)C1 (stereo not drawn) | -2.3% (inactive)
CN1/C(=C\C(=O)c2cccnc2Cl)C(C)(C)c2ccccc21 | -37.8% (inactive)
O=c1[nH]c(=S)[nH]c2[nH]c(=S)[nH]c12 | 32.1% (active)
CC1CN(S(=O)(=O)c2ccc(C(=O)Nc3sccc3C(N)=O)cc2)CC(C)O1 (stereo not drawn) | -4.8% (inactive)
Cc1ncn2cc(-c3ccc(Cl)cc3Cl)[nH]c(=O)c12 | 0.92% (inactive)
CC1=NN(C(=O)c2ccccc2Br)C(O)(c2cccnc2)C1 (stereo not drawn) | 1.24% (inactive)
COc1cccc(OCC(=O)NNC(=O)c2cnccn2)c1 | -5.83% (inactive)
CCNC(=O)COC(=O)CCNC(=O)c1cccc(C)c1 | -7.35% (inactive)
O=P(O)(CN1CCCCCC1)C1Cc2ccccc2C1 | -16.2% (inactive)
COc1ccc(C2(CNC(=O)Cc3ccc(OC)c(OC)c3)CCCC2)cc1 | 10.1% (inactive)
Cc1ccnc(NS(=O)(=O)c2ccc(NC(=O)c3ccc(S(=O)(=O)N(C)C)cc3)cc2)n1 | 93.9% (active)
COCCN1C=C2C(=O)C(C)(OC(=O)C3CCCC3)C(=O)C=C2C=C1c1ccsc1 (stereo not drawn) | 0.87% (inactive)
COCCOC(=O)c1sc(=S)n(CCOC)c1N | 46.2% (active)
O=C(CN1C(=O)/C(=C\c2ccc(C(F)(F)F)cc2)Sc2ccccc21)NCc1ccco1 | -2.69% (inactive)

Compound | inhibition
O=C(NCc1ccccn1)c1c(O)c2c([nH]c1=O)CCCC2 | -12.3% (inactive)
CC(=O)c1c(C)[nH]c(C(=O)Nc2cc(S(=O)(=O)N(C)C)ccc2C)c1C | -11.1% (inactive)
Cc1cc(C)c2nc(SCCC#N)nc(C)c2c1 | 1.52% (inactive)
Cc1ccc(Nc2nc(Cl)c(C=O)s2)cc1 | -45% (inactive)
CCOc1cc(NC(=S)NCc2ccco2)c(OCC)cc1NC(=O)c1ccco1 | 4.63% (inactive)
O=C(c1cnn2ccccc12)N1CCc2ccccc21 | -1.85% (inactive)
O=C(Cc1c(F)cccc1Cl)Nc1ncc([N+](=O)[O-])s1 | -2.51% (inactive)
Nc1nnn(CC(=O)N/N=C/c2ccc(O)cc2)n1 | -6.45% (inactive)
CSc1sc(C)cc1C1C(C#N)=C(N)N(c2cccnc2)C2=C1C(=O)CCC2 (stereo not drawn) | 40.6% (active)
CC(C)CNC(=O)COC(=O)c1ccccc1OCC(=O)Nc1ccc(Br)cc1 | 0.42% (inactive)
CC(=O)Oc1ccccc1C(=O)Nc1ncc([N+](=O)[O-])s1 | -3.91% (inactive)
Cc1ccc(O)c(NC(=S)NC(=O)COc2ccc(Br)cc2)c1 | -10.4% (inactive)
CC1(C)CC(N2CCN(C(c3ccccc3)c3ccccc3)CC2)=CC(=[N+]2CCCCC2)C1 | 30.8% (active)
COc1ccc(C)cc1NC(=O)c1ccc(-c2ccc(C(C)=O)cc2)o1 | -8.08% (inactive)
O=C(c1cccc(C(=O)N2CCc3ccccc32)n1)N1CCc2ccccc21 | 45.6% (active)
CCOc1ccc2nc(C(=O)N3CCCC(C)C3)sc2c1 (stereo not drawn) | -1.85% (inactive)
O=C(NCCCN1CCCCCC1)c1ccc(N2CCCC2=O)cc1 | 31.1% (active)
O=C(O)CCC(=O)Nc1ccc(N2CCOCC2)cc1 | -1.84% (inactive)
CS(=O)(=O)N1CCc2cc(C(=O)Nc3ccccc3)ccc21 | -4.32% (inactive)
COc1ccc(NC(=O)CCN2CCCC2)c(OC)c1 | -2.15% (inactive)
COc1cccc2c1OCC(CN1CCN(C3CCCCC3)C(CCO)C1)=C2 (stereo not drawn) | -0.19% (inactive)
O=C(/C=C/c1ccccc1)Nc1nnc(SCC(=O)c2ccc3ccccc3c2)s1 | -19.6% (inactive)
Cc1ccc2nc(-c3cccc(Br)c3)cc(C(=O)Nn3cnnc3)c2c1 | -7.35% (inactive)
CC(=O)NCCn1c(SCC(=O)Nc2ccc(C)cc2)nc2ccccc2c1=O | 1.49% (inactive)
O=C1NC[C@@H](Cc2ccc(O)cc2)N(CCc2cccc(F)c2)C1=O | -6.81% (inactive)

Compound | inhibition
CC1CCC(NC(=O)c2ccc(N3CCCC3=O)cc2)CC1 (stereo not drawn) | -4.19% (inactive)
O=C(Nc1cccc(NC(=O)c2ccco2)c1)c1cnccn1 | -22.1% (inactive)
CCOC(=O)C1(S(=O)(=O)c2ccccc2)CCN(Cc2ccccc2)CC1 | -0.94% (inactive)
CCOC(=O)C1CCN(c2ncnc3c2c(-c2ccccc2)cn3-c2ccc(C)cc2)CC1 | -0.04% (inactive)
COc1cccc(-c2nc3cc(C)ccc3o2)c1 | -18% (inactive)
NC(N)=N/N=C/c1ccc(OCc2ccc(Cl)cc2Cl)cc1 | 103% (active)
COC(=O)[C@H](Cc1ccccc1)NC(=O)Nc1ccc(OC)cc1 | -13.5% (inactive)
CCOC(=O)Cn1c(=O)oc2cc(S(=O)(=O)NCC3CCCO3)ccc21 (stereo not drawn) | -8.76% (inactive)
CC(=O)Nc1nc(C)c(-c2csc(Nc3ccc(S(N)(=O)=O)cc3)n2)s1 | -21.6% (inactive)
Cc1cc(C)c2nc3nc(C)cc(C)c3c(N)c2c1 | 35.3% (active)
CC(=O)NCCc1ccc(S(=O)(=O)N(C)C2CCS(=O)(=O)C2)cc1 (stereo not drawn) | 32.2% (active)
COC(=O)CN1C(=O)N/C(=C/c2ccc(OC)c(C)c2OC)C1=O | 5.97% (inactive)
CCc1nnc(NC(=O)c2c(O)c3c([nH]c2=O)CCCC3)s1 | -3.43% (inactive)
O=C(CCN1C(=O)/C(=C/c2cccs2)SC1=S)NNC(=O)c1cccc(O)c1 | -143% (inactive)
Cc1cccc2cc(CN(Cc3cccs3)C(=S)NCc3ccco3)c(=O)[nH]c12 | -184% (inactive)
COCCCNC(=S)N1CCCC(c2nc3cc(C)c(C)cc3[nH]2)C1 (stereo not drawn) | 33.6% (active)
COc1cc(OC)cc(-c2nc3ccccc3c(=O)n2NC(=O)c2cccnc2Cl)c1 | -17.9% (inactive)
C=CCN1CC(C)/C(=N\O)CC1C (stereo not drawn) | -0.6% (inactive)
Cn1c(SCC(=O)OC2CCCCC2)nnc1-c1ccc(S(=O)(=O)N2CCCC2)cc1 | -1.77% (inactive)
COc1cc(OC)cc(C(=O)OCC(=O)Nc2sccc2C(N)=O)c1 | -13.4% (inactive)
O=c1[nH]c2ccccc2n2c(-c3ccccc3)nnc12 | 69.6% (active)
CCN1CCN(CCNC(=O)c2ccc(/C=C3/Sc4ccccc4N(Cc4cccc(C)c4)C3=O)cc2)CC1 | 102% (active)
Cc1ccc(C)c(CSc2nc(-c3ccco3)nc3c2c(=O)n(C)c(=O)n3C)c1 | -1.58% (inactive)
CN1/C(=C\C(=O)c2oc3ccccc3c2N)C(C)(C)c2ccccc21 | -9.12% (inactive)
CCc1ccc(C2C(C#N)=C(N)N(N(C)C)C3=C2C(=O)CCC3)s1 (stereo not drawn) | -16.9% (inactive)

Compound | inhibition
CC1=C(C)C(=O)OC(C(C)C2CCC3C4CC=C5CC(OC6OC(COC7OC(CO)C(O)C(O)C7O)C(O)C(O)C6O)CC(O)C5(C)C4CCC23C)C1 (stereo not drawn) | -3.03% (inactive)
O=C(Nc1ccccc1N1CCOCC1)c1csc2c1CCCC2 | -2.28% (inactive)
CCOC(=O)CC1C(=O)NCCN1c1nc2c(C)cccn2c(=O)c1/C=C1\SC(=S)N(C(C)CC)C1=O (stereo not drawn) | -73.3% (inactive)
CN1CCN(CCCCOc2ccccc2-c2ccccc2)CC1 | -0.29% (inactive)
COc1ccccc1OCCNC(=O)c1cc([N+](=O)[O-])cc([N+](=O)[O-])c1 | 5.08% (inactive)
O=C1/C(=C/c2cccs2)SC(=S)N1C1CCS(=O)(=O)C1 (stereo not drawn) | 136% (active)
COC(=O)CSc1nccc(-c2cccs2)n1 | 57.9% (active)
O=C(O)COc1ccc(-c2nccc(-c3cccs3)n2)cc1 | -0.51% (inactive)
Cc1ccc(-c2cc(C(=O)NCc3cn(C)nc3C)c3cc(Br)ccc3n2)cc1 | 31.9% (active)
OC(CNCc1ccc2c(c1)OCO2)COc1ccccc1 (stereo not drawn) | -9.52% (inactive)
Oc1ccc2ccccc2c1N=Nc1nccs1 | 59.9% (active)
CCc1cc(Br)ccc1NC(=O)C1CCCO1 (stereo not drawn) | -3.52% (inactive)
CCOC(=O)c1ccc(S(=O)(=O)N(CCO)Cc2cc3cc(OC)c(OC)cc3[nH]c2=O)cc1 | -9.36% (inactive)
CCOC(=O)C1(O)CC(C)=NN1C(=O)c1cccc(Br)c1 (stereo not drawn) | -4.11% (inactive)
CCn1c(CNS(=O)(=O)c2ccc(Cl)cc2)n[nH]c1=S | -6.22% (inactive)
N#CC1=C(N)N(c2ccccc2)C2=C(C(=O)CCC2)C1c1ccccc1 (stereo not drawn) | -23.4% (inactive)
O=C1CC(c2ccccc2)=NN1c1ccc([N+](=O)[O-])cc1 | -0.56% (inactive)
O=C(NN1C(=O)C2CCCCC2C1=O)c1ccco1 (stereo not drawn) | 8.97% (inactive)
Cn1c(SCC(=O)Nc2cccc(O)c2)nnc1-c1ccc(S(=O)(=O)N2CCOCC2)cc1 | 36.6% (active)
COc1ccc(Cl)cc1C(=O)NCc1cn(C)nc1C | -8.12% (inactive)
CC(=O)c1c(N)n(C)c(=O)n(C)c1=O | -3.86% (inactive)
Cc1c(C)c(C)c2[nH]c(=S)[nH]c2c1C | -7.18% (inactive)
CC(C)Oc1ccc(CC(=O)NNC(=S)Nc2ccc(Br)cc2)cc1 | -4.65% (inactive)
